{"source": "the supplement of paper PMC10503962"}
{"system": "Trichuris muris adult worms", "test": "mean motility score (Paragon pixel variance) of adult worms (arbitrary units); higher = more motile worms, i.e. less anthelmintic effect; extreme values may be limits of the assay", "details": "100 µM; 24 h", "in_short": "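Films of 200 frames spaced 100 ms apart were taken on an automated phenotyping platform after worms had spent 24 h at 37°C and 5% CO2. Those worms were single adult Trichuris muris from infected NOD SCID mice, each in a 96-well plate well with 100 μL RPMI-1640 plus antibiotics and drug at 100 μM (1% v/v DMSO). Paragon pixel-variance analysis produced the motility score, averaged over replicate wells. Testing used three worms in three wells per drug across three separate occasions, with vehicle and positive controls.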"}
{"compound": "COc1ccc2c(c1)c(CC(=O)O)c(C)n2C(=O)c1ccc(Cl)cc1", "note": "[indomethacin]", "mean motility score": 2460}
{"compound": "CN(C)CC/C=C1/c2ccccc2Sc2ccc(Cl)cc21", "note": "[chlorprothixene]", "mean motility score": 5}
{"compound": "CCc1c2c(nc3ccc(OC(=O)N4CCC(N5CCCCC5)CC4)cc13)-c1cc3c(c(=O)n1C2)COC(=O)[C@]3(O)CC", "note": "[irinotecan]", "mean motility score": 2280}
{"compound": "Oc1ncnc2[nH]ncc12", "note": "[allopurinol]", "mean motility score": 4000}
{"compound": "O=C1c2ccccc2C(=O)C1c1ccccc1", "note": "[phenindione]", "mean motility score": 4420}
{"compound": "Cc1cccc(N(C)C(=S)Oc2ccc3ccccc3c2)c1", "note": "[tolnaftate]", "mean motility score": 2620}
{"compound": "O=C1c2c(O)ccc(O)c2C(=O)c2c(NCCNCCO)ccc(NCCNCCO)c21", "note": "[mitoxantrone]", "mean motility score": 1350}
{"compound": "Cc1nc2n(c(=O)c1CCN1CCC(c3noc4cc(F)ccc34)CC1)CCCC2", "note": "[risperidone]", "mean motility score": 2130}
{"compound": "CN1CC(=O)N2[C@H](c3ccc4c(c3)OCO4)c3[nH]c4ccccc4c3C[C@@H]2C1=O", "note": "[tadalafil]", "mean motility score": 990}
{"compound": "CC(=O)Oc1cccc2c1C(=O)c1c(OC(C)=O)cc(C(=O)O)cc1C2=O", "note": "[diacerein]", "mean motility score": 0}
{"compound": "CCn1cc(C(=O)O)c(=O)c2cc(F)c(N3CCNC(C)C3)c(F)c21", "note": "(stereo unspecified) [lomefloxacin]", "mean motility score": 3840}
